Bioassay records as filed in PubChem BioAssay.
Sampled rows, rich in hits. Any-hit rate of the full collection: about 5.5%.
Giardia killer – Small Molecules that selectively kill Giardia lamblia: qHTS | actives 0.15% (n = 340,000) | activity change, % at 7.66 µM, hits read low | Giardia lamblia trophozoite viability; in the data active = activity change below about -80%; inconclusive = between about -30% and that limit;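 also: parasites exposed to compound for two days anaerobically before the ATP read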
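Killing of trophozoites was scored by loss of ATP luminescence after a 48 hrs anaerobic exposure to compounds at 37 deg C, using 100 cells per well.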
ELG1 DNA repair – qHTS screen for small molecules that inhibit ELG1-dependent DNA repair in human embryonic kidney (HEK293T) cells expressing luciferase-tagged ELG1. HEK293T ELG1-luciferase reporter, luminescence, 16 h; DNA damage induced by 5-fluorouridine. actives 2.3% (n = 330,000). Potency, µM (top dose mostly 46.1 µM), for inactives: at the highest dose activity change, negative = inhibition, hits mostly inhibitors; also: potency is read from the fitted curve at half-maximal effect; nearly all actives have a fitted effect of over 55% in size
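Reporter activity after DNA damage by 5-fluorouridine is monitored. Compound-treated cells incubate 16 hr at 37 °C, then ONE-Glo is added for 30 min before luminescence reading.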
FBPA coupling cs – qHTS Assay for Inhibitors of Fructose-1,6-bisphosphate Aldolase from Giardia Lamblia: Coupling assay counterscreen. coupling enzyme system counterscreen, AmpLite Red fluorescence. activity change, negative = inhibition, % at 58.2 µM, hits read low. actives 0.67% (n = 290,000); in the data active = activity change below about -30%
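Activity here indicates interference with the coupling reaction, not aldolase inhibition. Compounds at 57.5 uM final met coupling enzymes for 10 min at RT; substrate and AmpLite Red detection followed, with a 525/598 nm fluorescence read after 20 min.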
Sfp PPTase inh – qHTS Assay for Inhibitors of Bacillus subtilis Sfp phosphopantetheinyl transferase (PPTase); 4'-phosphopantetheinyl transferase ffp (Bacillus subtilis), Q9F4F7; Biochemical Sfp PPTase activity, qHTS; actives 3.5% (n = 310,000); AID 1490, 2009; Potency, µM, inactives show largest response in the series, negative = inhibition, actives largely listed as inhibitors;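 also: the enzyme is Sfp with the accession as filed and its product quenches rhodamine fluorescence; potency is read from the fitted curve at half-maximal effect; 0% = enzyme reaction without inhibitor and -100% = no enzyme wells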
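Step 1, compound plus 15 nM Sfp-PPTase, 15 min, room temperature. Step 2, add rhodamine-CoA (5 uM) and BHQ-2-YbbR (12.5 uM). Step 3, read 525/598 nm fluorescence at 0 and 30 min.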
Numbers without * were called inactive; ? = inconclusive; . = no result given. Unless noted, calls follow the shape of the dose curve; as a rule, active = well fitted curve in the direction sought with a large enough effect; inconclusive = small, poorly fitted or top-dose-only effect, or another doubt; inactive = no such curve, though single readings can be large; an effect the other way counts as inactive or inconclusive. Unless noted, % is scaled to controls: 0 for no effect and ±100 for the full control effect.

SMILES	Giardia killer	ELG1 DNA repair	FBPA coupling cs	Sfp PPTase inh
C/C(=C\C(=S)Nc1ccccc1)Nc1ccc2ccccc2c1	2	?	-37*	?
O=C1CC(N2CCN(S(=O)(=O)c3ccccc3F)CC2)C(=O)N1c1ccccc1F (stereo not given)	4	.	.	.
Cc1nc2cnc(N3CCNCC3)nc2n(CCC#N)c1=O	.	.	0	36%
COc1ccc(S(=O)(=O)N(CC(=O)NC2CCCCC2)c2ccc(F)cc2)cc1	-4	?	.	12%
Cc1ccc(-c2cc(C(=O)N3CCN(c4ccc(F)cc4)CC3)c3ccccc3n2)o1	-7	0%	1	25µM*
Cc1cccc(C(=O)OCC(=O)N2CCCCCC2)c1	-22	?	.	.
Cc1ccc(-c2ccc(C(=O)NCCCNC(=O)c3cnccn3)o2)cc1Cl	16	-11%	2	4%
C[C@@H]1C(=O)O[C@@H]2C[C@]34[C@H]5C[C@@H](C(C)(C)C)[C@@]36[C@@H](OC(=O)[C@@H]6O)O[C@@]4(C(=O)O5)[C@@]12O	.	.	-3	11%
CCC(C)(C)n1nnnc1C(c1ccccc1)N1CCN(Cc2ccccc2)CC1 (stereo not given)	-10	8%	0	14%
O=C(O)c1ccnc(C(=O)O)c1	-22	-8%	-72*	35µM*
Cc1cccc(N(C(=O)c2snc(C(N)=O)c2N)C(C(=O)NC2CCCC2)c2ccco2)c1 (stereo not given)	18	?	0	3%
O=C(NC1CCCC1)C(c1cccnc1)N(C(=O)c1csnn1)C1CCCC1 (stereo not given)	14	7%	5	12%
O=C(Nc1nnc(-c2ccc(F)cc2)o1)c1ccc(S(=O)(=O)N2CCOCC2)cc1	-12	7.3µM*	.	0%
CN(Cc1cc(=O)n2ccsc2n1)Cc1nc2ccccc2c(=O)[nH]1	4	-4%	-3	4.5µM*
C=CCOn1c(C)c(C(C)=O)c2c3nonc3ccc21	4	10µM*	-10	4%
Cc1ccccc1-c1nc(S(=O)(=O)c2ccccc2)c(N2CCCC2)o1	19	0%	.	.
Cc1cccc(C(=O)NC2CCN(C(=S)NCc3ccco3)CC2)c1	-2	-8%	0	7%
COc1ccc(-c2csc3ncnc(N4CCN(c5ccccc5OC)CC4)c23)cc1	-6	13µM*	3	-3%
COc1ccc(Cn2nnnc2CN(Cc2cc3cc(C)ccc3[nH]c2=O)C2CCCC2)cc1	-22	?	-29	20µM*
CCc1ccc(C(=O)NNC(=O)c2ccc(=O)n(C)n2)cc1	39	0%	.	-22%
CCCCC1=CC2=CC(=O)C(C)(OC(=O)CC)C(=O)C2=CN1CCCN(CC)CC (stereo not given)	.	.	0	7%
CCOc1ccccc1NC(=O)c1cc(=O)c2ccccc2o1	30	10%	-1	21%
O=C(COC(=O)CNC(=O)c1ccccc1F)NC1CC1	-11	8%	.	.
Cn1c(=O)c2c(nc(CO)n2C)n(C)c1=O	47	5%	1	13%
O=C(c1ccco1)N1CCN(C(=O)c2cnn3c(C(F)(F)F)cc(-c4cccs4)nc23)CC1	6	5.8µM*	-1	-7%
SMILES	Giardia killer	ELG1 DNA repair	FBPA coupling cs	Sfp PPTase inh
COC(=O)N1CCC2(CCN(Cc3ccccc3OC)CC2)CC1	.	.	0	14%
CCOc1cc(/C=C2\CN(CC)C/C(=C\c3ccc(O)c(OCC)c3)C2=O)ccc1O	?	?	1	-14%
Cc1cc(C)nc(N2CCCC(C(=O)Nc3nc4ccc(S(C)(=O)=O)cc4s3)C2)n1 (stereo not given)	3	16µM*	6	4%
Cc1cc(=O)oc(C)c1C(=O)O	-11	-14%	3	13%
N/C(=N\OC(=O)c1csnn1)c1ccc(C(F)(F)F)cc1	-3	?	7	56µM*
Cc1cc(C)c(C)c(C(=O)COC(=O)CNC(=O)CNC(=O)c2ccco2)c1C	3	-10%	2	-2%
NC(c1ccccc1)c1ccncc1 (stereo not given)	23	-4%	0	-2%
CC(=O)Nc1ccc(SCC(Cc2ccccc2)N2CCN(CCc3ccccc3)CCC2=O)cc1 (stereo not given)	-15	.	-2	-21%
CCN(CC)S(=O)(=O)c1cccc(NC(=O)COC(=O)/C=C/c2ccco2)c1	-21	2%	2	28µM*
O=C(NC1CC1)c1scc2c1OCCO2	-16	16µM*	0	21%
CCCc1cc(C(N)=O)c(NC(=O)c2ccoc2C)s1	-2	?	-1	13µM*
CCOC(=O)C1=C(C)Nc2ccccc2N=C1NC(=O)c1oc2ccccc2c1COC	-10	11µM*	.	.
CCCOC(=S)N/C(=N\S(=O)(=O)c1ccccc1)c1ccccc1	-2	-12%	5	16µM*
COc1ccc(Nc2nc(N)nc(CSC(=S)N3CCN(c4ccccc4)CC3)n2)cc1	-6	12µM*	-3	5%
Nc1ccc(N2CCCCCC2)cc1	.	?	-35*	8.9µM*
CC1CCN(CC(=O)Nc2sc3c(c2C#N)CCC3)CC1	-10	18%	0	3%
Cc1cc(C)n2nc(SCC(=O)N(CCC#N)c3ccccc3F)nc2n1	-10	9%	.	.
CN(C)S(=O)(=O)c1cccc(C(=O)NC(=S)N(CCC#N)Cc2cccnc2)c1	3	10%	-9	45µM*
CCOc1cc(N2CCOCC2)c(OCC)cc1NC(C)C(=O)N1CCC(C)CC1 (stereo not given)	-11	9.2µM*	-47*	-2%
COCCn1c(C)cc(C2=NNC(=Nc3ccc(Cl)cc3Cl)SC2)c1C	4	0%	1	56µM*
O=C(Nc1ccc2nc(-c3ccccn3)c(-c3ccccn3)nc2c1)N1CCCC1	-13	.	.	.
